According to PubChem BioAssay (Tox21):
Several values for one entry are separate records, joined by “and”; a condition that tells them apart may be missing. Identical values can stand only once. Records with an inconclusive call do not appear. Where a call stands in place of a potency, no number is given. Unmarked numbers belong to inactive results. Activity calls are given as the source filed them. Unless noted, calls come from the whole dose curve; as a rule, active = well fitted cell-killing curve with a large enough effect in the repeat runs; inconclusive = weak or mixed curves, or effect the other way; inactive = flat fitted curve, though single readings scatter.

Experiment: Nuclear factor erythroid 2-related factor 2/antioxidant responsive element (Nrf2/ARE) small molecule agonists: qHTS cell viability counter screen in human keratinocytes (AID 1919968); note: nearly all actives have a fitted effect of over 55% in size
Settings: KeratinoSens HaCaT ARE cells viability, CellTiter-Fluor, 24 h; series mostly up to 92.4 µM
In short: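 Viability counter-screen: KeratinoSens reporter cells, DMSO-delivered compounds, 23 h at 37 C, CellTiter-Fluor fluorescence.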
Potency is the fitted concentration of half-maximal effect.

| Compound | activity change, negative = cytotoxicity | Potency |
| --- | --- | --- |
| Nc1c(NC/C=C\COc2cc(CN3CCCCC3)ccn2)c(=O)c1=O | 1.77% [at 19 µM] |  |
| O=S(=O)(O)c1ccc2cc(O)c(S(=O)(=O)O)cc2c1 |  | inactive |
| COCCOCCOCCOCCOC |  | inactive |
| COCCOCCOCCOCCOCCO |  | inactive |
| CCCO |  | inactive |
| O=[N+]([O-])c1ccc(Oc2ccc([N+](=O)[O-])cc2)cc1 |  | inactive |
| CC[N+](C)(C)c1cccc(O)c1 |  | inactive |
| CCCCCCCN |  | inactive |
| CS(C)(=O)=O |  | inactive |
| O=c1[nH]c(=O)c2cn[nH]c2[nH]1 |  | inactive |
| CCC(COC(=O)CCS)(COC(=O)CCS)COC(=O)CCS |  | inactive |
| CC(C)N=C(N)/N=C(\N)Nc1ccc(Cl)cc1 |  | inactive |
| CC(C)(C)c1ccc(O)c(C(C)(C)C)c1 |  | 27.2 µM (active) and 43.3 µM (active) |
| CCCCCCCC(=O)N(C)C |  | inactive |
| CCCCC(C)C(=O)O (stereo not drawn) |  | inactive |
| CCO[Si](CCCN=C=O)(OCC)OCC |  | inactive |
| CCCCCCCCO[C@@H]1O[C@H](CO)[C@@H](O)[C@H](O)[C@H]1O |  | inactive |
| Cc1ccc(N=Nc2c(O)ccc3ccccc23)c(C)c1 |  | inactive |
| CCCOCCO |  | inactive |
| COc1ccc(N=[N+]([O-])c2ccc(OC)cc2)cc1 |  | inactive |

| Compound | activity change, negative = cytotoxicity | Potency |
| --- | --- | --- |
| Cc1cc(N)n(-c2ccccc2)n1 |  | inactive |
| O=C1OC(=O)c2ccccc21 |  | inactive |
| OC[C@H]1O[C@H](O[C@H]2O[C@H](CO)[C@@H](O)[C@H](O)[C@H]2O)[C@H](O)[C@@H](O)[C@@H]1O |  | inactive |
| CCSC(=O)N(CC)CC |  | inactive |
| CCCCC(=O)N(C)C |  | inactive |
| CC(=O)NC(Cc1ccccc1)C(=O)O (stereo not drawn) |  | inactive |
| C=C(C)C(=O)NCCC[N+](C)(C)C |  | inactive |
| CCCC(C)CCC(C)=O (stereo not drawn) |  | inactive |
| C/C=C/C(=O)C1=C(C)C=CCC1(C)C |  | inactive |
| NS(=O)(=O)c1ccccc1OC(F)(F)F |  | inactive |
| CC(=O)Oc1ccccc1C(=O)Nc1ncc([N+](=O)[O-])s1 |  | 55.6 µM (active) |
| C1CN(CCOCCN2CCOCC2)CCO1 |  | inactive |
| CC(=O)CC/C=C(\C)CC/C=C(\C)CC/C=C(\C)CCC=C(C)C |  | inactive |
| C=CCOCC(O)CO (stereo not drawn) |  | inactive |
| CC(CCC(=O)O)C(=O)O (stereo not drawn) |  | inactive |
| CCOC(C)(C)C |  | inactive |
| O=Cc1cccc([N+](=O)[O-])c1 |  | inactive |
| CC(C)CC(O)Cc1ccccc1 (stereo not drawn) |  | inactive |
| CC(=O)OCCN(CCOC(C)=O)c1ccc(N=Nc2ccc([N+](=O)[O-])cc2C#N)cc1 |  | inactive |

Experiment: Nuclear factor erythroid 2-related factor 2/antioxidant responsive element (Nrf2/ARE) small molecule agonists: luciferase reporter gene qHTS assay in human keratinocytes (AID 1919969; calls by dose curve; note: nearly all actives have a fitted effect of over 35% in size)
Settings: KeratinoSens HaCaT ARE-luciferase, luminescence, 24 h; series mostly up to 92.4 µM

| Compound | activity, positive = activation | Potency |
| --- | --- | --- |
| Nc1c(NC/C=C\COc2cc(CN3CCCCC3)ccn2)c(=O)c1=O | -5.23% [at 19 µM] |  |
| O=S(=O)(O)c1ccc2cc(O)c(S(=O)(=O)O)cc2c1 |  | inactive |
| COCCOCCOCCOCCOC |  | inactive |
| COCCOCCOCCOCCOCCO |  | inactive |
| CCCO |  | inactive |
| O=[N+]([O-])c1ccc(Oc2ccc([N+](=O)[O-])cc2)cc1 |  | inactive |
| CC[N+](C)(C)c1cccc(O)c1 |  | inactive |
| CCCCCCCN |  | inactive |
| CS(C)(=O)=O |  | inactive |
| O=c1[nH]c(=O)c2cn[nH]c2[nH]1 |  | inactive |
| CCC(COC(=O)CCS)(COC(=O)CCS)COC(=O)CCS |  | inactive |
| CC(C)N=C(N)/N=C(\N)Nc1ccc(Cl)cc1 |  | inactive |
| CC(C)(C)c1ccc(O)c(C(C)(C)C)c1 |  | 9.65 µM (active) and 61.1 µM (active) |
| CCCCCCCC(=O)N(C)C |  | inactive |
| CCCCC(C)C(=O)O (stereo not drawn) |  | inactive |
| CCO[Si](CCCN=C=O)(OCC)OCC |  | inactive |
| CCCCCCCCO[C@@H]1O[C@H](CO)[C@@H](O)[C@H](O)[C@H]1O |  | inactive |
| Cc1ccc(N=Nc2c(O)ccc3ccccc23)c(C)c1 |  | 2.66 µM (active) |
| CCCOCCO |  | inactive |
| COc1ccc(N=[N+]([O-])c2ccc(OC)cc2)cc1 |  | inactive |

| Compound | activity, positive = activation | Potency |
| --- | --- | --- |
| Cc1cc(N)n(-c2ccccc2)n1 |  | inactive |
| O=C1OC(=O)c2ccccc21 |  | inactive |
| OC[C@H]1O[C@H](O[C@H]2O[C@H](CO)[C@@H](O)[C@H](O)[C@H]2O)[C@H](O)[C@@H](O)[C@@H]1O |  | inactive |
| CCSC(=O)N(CC)CC |  | inactive |
| CCCCC(=O)N(C)C |  | inactive |
| CC(=O)NC(Cc1ccccc1)C(=O)O (stereo not drawn) |  | inactive |
| C=C(C)C(=O)NCCC[N+](C)(C)C |  | inactive |
| CCCC(C)CCC(C)=O (stereo not drawn) |  | inactive |
| C/C=C/C(=O)C1=C(C)C=CCC1(C)C |  | inactive |
| NS(=O)(=O)c1ccccc1OC(F)(F)F |  | inactive |
| CC(=O)Oc1ccccc1C(=O)Nc1ncc([N+](=O)[O-])s1 |  | 39.3 µM (active) and 29.8 µM (active) |
| C1CN(CCOCCN2CCOCC2)CCO1 |  | inactive |
| CC(=O)CC/C=C(\C)CC/C=C(\C)CC/C=C(\C)CCC=C(C)C |  | 26.6 µM (active) |
| C=CCOCC(O)CO (stereo not drawn) |  | inactive |
| CC(CCC(=O)O)C(=O)O (stereo not drawn) |  | inactive |
| CCOC(C)(C)C |  | inactive |
| O=Cc1cccc([N+](=O)[O-])c1 |  | inactive |
| CC(C)CC(O)Cc1ccccc1 (stereo not drawn) |  | inactive |
| CC(=O)OCCN(CCOC(C)=O)c1ccc(N=Nc2ccc([N+](=O)[O-])cc2C#N)cc1 |  | inactive |
